# Source: PubChem BioAssay (Sanford-Burnham Center for Chemical Genomics)
# HIF-2a inh: blocks HIF-2a reporter activity | 786-0 RCC cells HIF-2a reporter, luciferase luminescence, overnight | inhibition, % at 18.8 µM | actives 0.72% (n = 360,000) | AID 624352;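 active = inhibition of the luminescence signal of 40% or more relative to plate controls, in a single-dose primary screen at 18.75 µM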
# TWEAK-Fn14 inh: blocks TWEAK-Fn14 interaction in a reporter cell assay; TWEAK-stimulated Fn14 reporter cells, luciferase luminescence, 8 h; inhibition, % at 10 µM; actives 2% (n = 360,000); in the data active = inhibition above about 50%
# CF NFkB block: inhibitors of cystic fibrosis induced NF-kB. KKLEB NF-kB-GFP reporter, PAF-induced, GFP fluorescence overnight. inhibition, % at 5 µM. actives 0.86% (n = 360,000). AID 588850;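 active = at least 50% inhibition at 5 µM, scaled per plate between neutral and stimulator controls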;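 also: PAF is a Pseudomonas aeruginosa culture filtrate used as stimulus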
# TROY NFkB inh: inhibitors of TROY-dependent NF-kB signaling; inhibition, % at 10 µM; Q293 LMP1-TROYcd NF-kB luciferase reporter, 4 h; actives 0.98% (n = 360,000); AID 1347056;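 active = compounds whose plate-normalised and pattern-corrected inhibition of the luciferase reporter signal at the single screening dose is 50% or more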
# Peg3 promoter: inhibitors of Peg3 promoter. HeLa PEG-Prom luciferase reporter, luminescence, overnight. inhibition, % at 20 µM. actives 1.7% (n = 360,000). AID 588405;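 active = inhibition of at least 50% at 20 µM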
# KKLEB cytotox: counter-screen for CF NF-kB inhibitors: cytotoxicity. KKLEB CF airway cells viability, ATPlite luminescence, overnight; active compounds read low; cells stimulated with P. aeruginosa culture filtrate. activity change (cytotoxicity), % at 5 µM. actives 0.36% (n = 360,000);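 active = corrected activity change at or below -50% at 5 µM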
# Numbers stand for hits; - = inactive; . = no result given. This is a sample that favours compounds with a hit; in the whole collection about 4% have one here.
SMILES,HIF-2a inh,TWEAK-Fn14 inh,CF NFkB block,TROY NFkB inh,Peg3 promoter,KKLEB cytotox
CCOc1ccc(OCc2ccc(C(=O)NN=Cc3ccc[nH]3)cc2)cc1,-,52.1,-,-,-,-
O=C(Nc1ccc(Cc2nc3ccccc3s2)cc1)c1ccncc1,-,59,-,-,-,-
CSc1ccc(CN2CCC(CO)(Cc3ccc(Cl)cc3)CC2)cc1,-,-,-,-,73.4,-
O=C1C(Br)=C(c2ccccc2)C(c2ccccc2)=C1c1ccccc1,-,57,79,-,105,-74
COCCOC(=O)c1cc(C(=O)c2cc(F)ccc2O)coc1=N,-,-,-,-,-,-
CC12CCCC[C@@H]1CCC1C2CCC2(C)C1CC[C@@]2(O)CNCCO (some centres undefined),-,-,-,-,110,-
CCc1cc(C(=O)O)c(NC(=O)C(c2ccccc2)c2ccccc2)s1,-,-,-,-,-,-66
NC1=NC[C@H](c2ccccc2)N1CCc1cc(C(F)(F)F)cc(C(F)(F)F)c1,-,-,-,-,98,-
COc1cc(C2C(C#N)=C(N)N(c3cccnc3)C3=C2C(=O)CCC3)ccc1O (centres undefined),-,-,-,-,-,-
CCCC(C)C(=O)N(Cc1ccccc1)c1ccccn1 (centres undefined),-,61,-,-,-,-
C(=C\c1nc2ccccc2[nH]1)/c1ccccc1,-,75,-,-,-,-
Nc1c(S(=O)(=O)c2cccs2)c2nc3ccccc3nc2n1Cc1ccccc1,-,-,-,-,-,-
Cc1nc2c(OCc3ccc(F)c(F)c3)cccn2c1N(C)C(=O)CCC1CCCC1,-,-,-,-,-,-
CCCCN(CC)CCNC(=O)c1cc2c(=O)n(CC)c3ccccc3c2s1,-,-,-,-,-,-
O=C(NC1CC1)c1cccc2c1C(=O)c1ccc(N3CCC(Cc4ccccc4)CC3)cc1S2(=O)=O,-,63,-,-,-,-
CC(=O)N(C)/C=C1\Sc2ccccc2C1=O,-,-,-,-,-,-
Nc1ncc(Br)cc1S(=O)(=O)Nc1cc(C(F)(F)F)cc(C(F)(F)F)c1,-,-,-,55.5,-,-
O=C(Oc1cccc(C(=S)N2CCOCC2)c1)c1ccccc1,-,82,-,-,-,-
CC(C)CCC1(CCO)C(=O)N=C(N)NC1=O (centres undefined),-,-,-,-,-,-
Cc1ccc(NC2=Nc3ccccc3CC2)cc1,-,72,-,61,-,-
O=C(CCCN1C(=O)/C(=C/c2cccs2)SC1=S)Nc1ccc(C(=O)O)cc1,-,-,-,-,-,-
CCN(CC)CCOc1ccc(Br)cc1,-,-,-,-,-,-
Cc1noc(C)c1C(=O)N(C)C[C@@H]1OCc2ccccc2-c2c(n(C)c3ccccc23)C(=O)N([C@H](C)CO)C[C@H]1C,-,-,-,-,-,-
COc1ccc(S(=O)(=O)Nc2ccccc2)cc1,-,-,-,-,-,-
CC(C)Nc1ncnc2c1cnn2-c1ccc(Cl)cc1,-,73.8,-,63.5,-,-
SMILES,HIF-2a inh,TWEAK-Fn14 inh,CF NFkB block,TROY NFkB inh,Peg3 promoter,KKLEB cytotox
CC(=O)c1ccc(-c2cnc3c(NC=O)cc(-c4ccc(N5CCN(C)CC5)cc4)cn23)cc1,-,-,-,-,-,-
CCCCNC(=O)C1(C)CCCCN1C(=O)c1c(Cl)cccc1Cl (centres undefined),-,-,-,-,-,-
CC1Cc2cc(/C(O)=C3/C(=O)C(=O)N(Cc4ccco4)C3c3cccs3)ccc2O1 (centres undefined),-,66,-,65,-,-
COc1ccc(CC(=O)Nc2ccc(-c3noc(-c4cc(OC)c(OC)c(OC)c4)n3)cc2)cc1,-,-,-,-,-,-
CN(c1ccc(-c2csc(NC(=O)CCCc3nc4ccccc4c(=O)[nH]3)n2)cc1)S(C)(=O)=O,-,-,-,-,-,-
COc1ccc(NC(=O)c2ccccn2)cc1,-,84,-,57,-,-
